Measurements as given in PubChem BioAssay AID720519 (National Center for Advancing Translational Sciences (NCATS), 2013).
Results filed as inconclusive are left out. The call rests on the fitted dose curve; in most records, active means well fitted activation curve with a large enough effect; inconclusive means small, poorly fitted or top-dose-only effect; inactive means flat fitted curve, though single readings scatter.

Assay: qHTS for Inhibitors of Cell Surface uPA Generation: Confirmatory Assay for Cherry-picked Compounds; further: 0% is about no effect
Conditions: cell surface uPA activity generation, qHTS confirmation; series mostly up to 115 µM; inhibition: at the top concentration
Method in brief: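 RAW 264.7 cells at 4000/well, incubated overnight, then treated with compounds. After 24 h at 37 C, viability was read by ATPlite luminescence. An increase in signal indicates blocked uPA-dependent LF entry.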

inhibition, inactive:
COc1ccc(NS(=O)(=O)c2cc(NS(=O)(=O)c3cc(C(=O)O)ccc3OC)ccc2C)cc1 -0.471%
Cc1ccc(C(CC(=O)N2CCCC2)c2ccccc2)c(O)c1 (centres undefined) -1.01%
CCc1ccc(S(=O)(=O)NCCc2cn3cccc(C)c3n2)s1 -2.57%
CCc1ccc(N2CC(C(=O)Nc3ccc4c(c3)OCO4)CC2=O)cc1 (centres undefined) 1.98%
COc1cccc(NC(=S)NCc2ccc3c(c2)cc(C)n3C)c1 -3.09%
COCc1cc(C)nc2sc(C(=O)Nc3nccs3)c(N)c12 -1.16%
Cc1ccc(NC(=O)c2ccc(=O)[nH]n2)cc1S(=O)(=O)Nc1ccccc1Cl 1.5%
Cc1ccc(C)c(S(=O)(=O)Nc2ccccc2C(=O)Nc2cc(C)on2)c1 -2.99%
O=C(Cc1ccc(Cl)cc1)NC(=S)Nc1ccccc1O 2.56%
COc1cccc(-n2c(SCC(=O)Nc3cc(C)on3)nc3c([nH]c4ccccc43)c2=O)c1 10.4%
Cc1ccnc(N2CCN(C(=O)CSc3nc4ccccc4nc3N3CCC(C)CC3)CC2)c1 -3.35%
CCOC(=O)C1CCN(S(=O)(=O)c2c[nH]c(=O)[nH]c2=O)CC1 -1.54%
O=C(N/C(=C\c1cccc([N+](=O)[O-])c1)C(=O)N1CCOCC1)c1ccc([N+](=O)[O-])cc1 -0.71%
Cc1ccc(S(=O)(=O)N2CCN(C(=O)c3n[nH]c(=O)c4ccccc34)CC2)cc1 -1.76%
O=C(N/N=C/c1cccs1)c1ccco1 -2.33%
CN(C)S(=O)(=O)c1ccc(NC(=O)COC(=O)CC2CC3CCC2C3)cc1 (centres undefined) 0.968%
CCO[C@H]1OC(C(=O)N2CCCCCCC2)=C[C@@H](c2ccc(C(F)(F)F)cc2)[C@@H]1CCCO -2.91%
COc1ccc2nc(SC(C)C(=O)NC3(C#N)CCCCC3)[nH]c2c1 (centres undefined) -2.91%
CC(C)C[C@H]1CN([C@@H](CC(C)C)CN2CCCC2CN2C(=S)NC[C@@H]2Cc2ccc(O)cc2)C(=S)N1CC1CCCCC1 (some centres undefined) -2.13%
CC1CCCN(C(=O)c2ccc(-c3ccccc3Cl)o2)C1 (centres undefined) -3.9%
COc1ccc(Cc2nnc(NC(=O)Nc3ccc(F)cc3)s2)cc1 10.6%
CCn1c(SC(C)C(=O)NC2CCCC2)nc2cc(S(N)(=O)=O)ccc21 (centres undefined) 6.22%
COc1ccccc1C(=O)NCCC(=O)NCC(c1ccc(F)cc1)N1CCOCC1 (centres undefined) -2.36%
CN(CCO)c1ccc(C(C(=O)c2ccccc2)c2ccc(N(C)CCO)cc2)cc1 -2.56%
CCOC(=O)c1c(C)oc2ccc(OC(=O)COc3c(F)c(F)c(F)c(F)c3F)cc12 -0.536%
CN(/N=C/c1cc(Cl)cc(Cl)c1O)C(=S)NC(C)(C)C -3.36%
CCC(COC)NC(=O)CCc1nnc(Cc2c[nH]c3ccccc23)o1 (centres undefined) -1.15%
COc1ccc(C2=Nc3ccccc3C2(O)CCN2C(=O)c3ccccc3C2=O)cc1 (centres undefined) -1.72%
CC1=CC(C)C(C[N+]2(C)CCCCC2)C(C)C1 (centres undefined) -2.55%
COc1ccccc1NS(=O)(=O)c1cc(NC(=O)CCc2nc3ccccc3c(=O)[nH]2)ccc1C -1.6%
CCN(CC)S(=O)(=O)c1ccc(C(=O)Nc2nnc(COC)o2)cc1 -1.3%
COc1ccc(NC(=O)Nc2nnc(N3CCCCC3C)s2)cc1OC (centres undefined) -1.68%
Cc1cnc(C(=O)OCC(=O)Nc2ccc3c(c2)OCCO3)cn1 -0.779%
CCCc1nn2c(=O)cc(CSCC(=O)Nc3ccccc3)nc2s1 0.845%
O=C(NC1CC1)C1CCCN(C(=O)NC2CCCCC2)C1 (centres undefined) -1.77%
CCOC(=O)c1c(NC(=O)CC2SC(N)=NC2=O)sc2c1CCC(C)C2 (centres undefined) -2.04%
COc1cc(C(=O)N/N=C(\Cc2ncc[nH]2)c2ccccc2)cc(OC)c1OC 0.667%
CCOc1cc(C)c(S(=O)(=O)N2CCCCC2)cc1C -2.77%
COc1cccc(CN(C)C(=O)c2cc(S(=O)(=O)N3CCCC3)ccc2C)c1OC -1.45%
